We go through nine compounds from PubChem BioAssay.

Experiment [1] is described as follows: resazurin metabolic signal in HepG2 cells – cell-based, resazurin fluorescence, 24 h, PK04 Diversity Set, profiling panel (AID 1172). The following applies: HepG2 viability, higher = more signal. For orientation: Alamar Blue is a resazurin reagent that responds to reducing activity.
The nature of experiment [2]: budding yeast growth changes without added modifier – OD600, strain BY4716, 24 h, basal condition, primary screen (AID 1173). The following applies: S. cerevisiae BY4716 growth, OD600, 24 h; higher = more signal, called active from +8 up or from −8 down.
Experiment [3] in a line: viability profiling in MM1S myeloma cells – cell-based, resazurin fluorescence, basal, 24 h, PK04 Diversity Set, profiling panel (AID 1174). The settings on record: higher = more signal, called active from +8 up or from −8 down.
Experiment [4] concerns the target Dihydroorotate dehydrogenase (quinone), mitochondrial (Plasmodium falciparum (isolate 3D7)) (UniProt Q08210). In words: inhibition of P. falciparum DHODH – biochemical, C-terminal His tag, absorbance 600 nm, primary screen (AID 1175).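 Note: recombinant parasite enzyme with a five histidine tag at its C terminus.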 The following applies: PfDHODH enzyme, DCIP absorbance 600 nm; higher = more signal, called active from +8 up or from −8 down.
Experiment [5] is described as follows: inhibition of PAO1 biofilm formation – strain PAO1, LB-PBS medium, absorbance 600 nm, primary screen (AID 1176). The following applies: P. aeruginosa PAO1 growth/biofilm, A600, 12 h; higher = more signal.
Experiment [6] is described as follows: growth modulation of vineyard yeast isolate – strain RM11-1a, OD600, basal, 24 h, primary screen (AID 1177).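 Note: cultures grown under basal conditions with no added stressor.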 The following applies: S. cerevisiae RM11-1a growth, OD600, 24 h; higher = more signal, called active from +8 up or from −8 down.
Experiment [7] is described as follows: growth of efflux-deficient E. coli DRC39 – strain DRC39, OD650, 24 h, E. coli filamentation inducers, primary screen (AID 1178).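 Note: growth measured as culture turbidity by optical density at 650 nm.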 The following applies: E. coli DRC39 acrAB, higher = more signal, called active from +8 up or from −8 down.
Experiment [8] can be described thus: growth of efflux-deficient E. coli DRC39 – strain DRC39, OD650, 48 h, E. coli filamentation inducers, primary screen (AID 1179).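 Note: screen aims at cell division blockers that make cells filament.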 The following applies: E. coli DRC39 delta-acrAB growth, higher = more signal, called active from +8 up or from −8 down.
Experiment [9] in a line: viability profiling in RPMI8226 myeloma cells – cell-based, resazurin fluorescence, basal, 24 h, PK04 Diversity Set, profiling panel (AID 1180).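 Note: RPMI8826 multiple myeloma cell line at 5000 cells per well.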 The following applies: higher = more signal.
For experiment [10], the target named is E3 ubiquitin-protein ligase XIAP (Homo sapiens) (UniProt P98170). In words: small molecules binding XIAP protein – biophysical, small-molecule microarray, fluorescence 635 nm, primary screen (AID 1181).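 Note: score merges 667 nm emission and signal to noise over triplicate slides.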 The following applies: higher = more signal.
The test system of experiment [11] is XIP peptide (Xip251-270) binding. In words: XIP fragment 251-270 binding compounds – biochemical, small-molecule microarray, fluorescence 635/667 nm, 0.1 µg/mL protein, primary screen (AID 1182). The settings on record: fluorescent protein binding, 635 nm, higher = more signal, called active from +8 up or from −8 down.
The next experiment deals with XIP peptide (Xip251-270). In words: compounds binding XIP fragment 251-270 – biochemical, small-molecule microarray, fluorescence 635/667 nm, 0.5 µg/mL protein, primary screen (AID 1183). The following applies: fluorescence 635 nm, higher = more signal.
Experiment [12] in a line: blood-stage malaria parasite viability loss – strain 3D7, DAPI fluorescence, 100 nL, primary screen (AID 1184).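 Note: parasites grown inside human red blood cells in medium with human serum.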 The following applies: P. falciparum 3D7 growth, 3 d, higher = more signal.
Experiment [13] concerns the target Homeobox protein Hox-A13 (Mus musculus) (UniProt Q62424). In words: disruptors of Hoxa13 oligonucleotide interaction – biochemical, fluorescence polarization, labeled oligonucleotide, primary screen (AID 1185). The following applies: Hoxa13:DNA binding, 15 min, higher = more signal, called active from +8 up or from −8 down. For orientation: Polarisation of emitted light reports the rotation of a fluorescent probe.

The nature of experiment [14]: blockers of DNA damage checkpoint Chk1 activation – imaging, HeLa, hydroxyurea, phospho-Chk1 antibody, percent positive cells, primary screen (AID 1186). The settings on record: hydroxyurea-induced phospho-Chk1 immunofluorescence imaging, higher = more signal.
A short description of experiment [15]: blockers of DNA damage checkpoint Chk1 activation – imaging, HeLa, hydroxyurea, phospho-Chk1 nuclear intensity, primary screen (AID 1187). The following applies: hydroxyurea-induced phospho-Chk1 immunofluorescence imaging, higher = more signal.

Calls of active or inactive are those of the source. Unless noted, the rule behind the calls is not given here.

E3 ubiquitin-protein ligase XIAP (Homo sapiens), sequence (P98170 whole entry, looked up, the tested form may be a part): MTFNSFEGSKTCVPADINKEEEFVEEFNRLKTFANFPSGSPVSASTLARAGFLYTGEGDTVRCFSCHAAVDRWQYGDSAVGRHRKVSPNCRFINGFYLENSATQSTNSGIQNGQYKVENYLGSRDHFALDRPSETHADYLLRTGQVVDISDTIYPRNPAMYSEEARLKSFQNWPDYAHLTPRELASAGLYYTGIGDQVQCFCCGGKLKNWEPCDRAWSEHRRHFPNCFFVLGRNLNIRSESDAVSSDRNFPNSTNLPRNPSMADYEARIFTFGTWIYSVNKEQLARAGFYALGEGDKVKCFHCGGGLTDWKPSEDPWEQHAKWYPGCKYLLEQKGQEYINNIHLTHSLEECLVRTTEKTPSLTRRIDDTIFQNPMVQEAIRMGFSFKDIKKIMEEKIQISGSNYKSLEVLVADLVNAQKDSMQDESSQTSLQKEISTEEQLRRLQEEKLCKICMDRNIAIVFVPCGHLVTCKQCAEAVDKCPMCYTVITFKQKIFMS
Homeobox protein Hox-A13 (Mus musculus), sequence (Q62424 whole entry, looked up): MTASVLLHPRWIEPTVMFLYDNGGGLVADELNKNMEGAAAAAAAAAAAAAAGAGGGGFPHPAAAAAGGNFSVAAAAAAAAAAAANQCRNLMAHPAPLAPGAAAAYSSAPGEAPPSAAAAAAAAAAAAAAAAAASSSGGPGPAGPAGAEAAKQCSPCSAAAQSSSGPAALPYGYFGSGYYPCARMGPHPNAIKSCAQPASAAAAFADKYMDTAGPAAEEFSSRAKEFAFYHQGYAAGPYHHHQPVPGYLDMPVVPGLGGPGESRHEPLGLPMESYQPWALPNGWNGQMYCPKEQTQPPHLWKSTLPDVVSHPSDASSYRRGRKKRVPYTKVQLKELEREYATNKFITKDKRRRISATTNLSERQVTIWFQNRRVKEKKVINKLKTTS
Dihydroorotate dehydrogenase (quinone), mitochondrial (Plasmodium falciparum (isolate 3D7)), sequence (Q08210 whole entry, looked up): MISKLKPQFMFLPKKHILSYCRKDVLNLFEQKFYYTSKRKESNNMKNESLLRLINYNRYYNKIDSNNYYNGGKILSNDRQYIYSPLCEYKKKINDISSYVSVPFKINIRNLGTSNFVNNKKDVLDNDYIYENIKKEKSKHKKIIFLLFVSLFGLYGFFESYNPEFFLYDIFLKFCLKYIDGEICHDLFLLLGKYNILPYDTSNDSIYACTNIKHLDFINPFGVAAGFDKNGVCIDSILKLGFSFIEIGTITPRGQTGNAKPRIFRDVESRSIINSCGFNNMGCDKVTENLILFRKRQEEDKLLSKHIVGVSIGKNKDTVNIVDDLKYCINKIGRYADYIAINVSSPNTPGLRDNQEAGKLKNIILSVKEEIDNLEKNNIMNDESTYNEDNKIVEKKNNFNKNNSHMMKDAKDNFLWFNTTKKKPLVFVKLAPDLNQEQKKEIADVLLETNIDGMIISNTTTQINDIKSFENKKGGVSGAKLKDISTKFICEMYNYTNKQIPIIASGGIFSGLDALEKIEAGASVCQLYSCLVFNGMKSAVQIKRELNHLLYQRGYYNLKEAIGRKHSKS

As for `C=C(CCCC)/C(=C/C[C@@H](OC(=O)c1ccncc1)c1cccc(OCCO)c1)c1cnc2ccccc2c1`, the z-score in experiment [1] is 0.0976; in experiment [2], -1.17 (inactive); in experiment [3], -0.369 (inactive); in experiment [5], 2.24 (inactive); in [6], 0.264 (inactive); in experiment [7], 0.879 (inactive). Moreover, the z-score in [8] is 0.357 (inactive); in [9], 0.0765; in experiment [12], -3.03; in experiment [13], -3.72 (inactive); in experiment [14], -0.403 (inactive); in experiment [15], -0.342 (inactive). Moreover, the composite z-score in [4] is -2.5 (inactive); in [10], -0.0261; in experiment [11], 0.389 (inactive); in the experiment with XIP peptide (Xip251-270) it was 0.405.

On to `NCCCCCCNC(=O)[C@H]1C[C@H]2C(=O)N[C@@H](Cc3ccccc3)C(=O)N2[C@H]1c1ccc(O)cc1`, for which the z-score in [1] was 0.614; in [2] it was -0.68 (inactive); in experiment [3], 1.58 (inactive); in [5], 0.118 (inactive); in experiment [6] it was -1.27 (inactive); in experiment [7], 0.279 (inactive). Besides, the z-score was 0.04 (inactive) in experiment [8]; 1.27 in experiment [9]; 0.171 in [12]; -3.5 (inactive) in [13]; -0.174 (inactive) in experiment [14]; 0.592 (inactive) in experiment [15]. The composite z-score in experiment [4] is -1.32 (inactive); in [10] it was -0.0826; in [11], -0.342 (inactive); in the experiment with XIP peptide (Xip251-270), 0.623.

With `CC(C)c1ccc(NN2C(C(O)c3ccco3)C=CC3C(=O)N(c4ccccc4)C(=O)C32)cc1` (centres undefined), the z-score in [1] was -0.517; in experiment [2], -2.51 (inactive); in [3], -1.23 (inactive); in experiment [5], 1.07 (inactive); in [6] it was 0.921 (inactive); in experiment [7] it was -0.609 (inactive). The z-score is 0.245 (inactive) in experiment [8]; -0.695 in experiment [9]; -0.107 in experiment [12]; -3.14 (inactive) in [13]; -0.881 (inactive) in experiment [14]; -1.03 (inactive) in experiment [15]. The composite z-score in experiment [4] was 0.325 (inactive); in experiment [10], -0.0026; in experiment [11], 0.938 (inactive); in the experiment on XIP peptide (Xip251-270), 0.849.

Turning to `O=C1c2ccccc2[C@](Cc2ccccc2I)(C(=O)NCc2ccccc2)[C@H](c2ccc(CO)cc2)N1C1CCCCC1`, the z-score in experiment [1] is -0.176; in [2] it was -0.453 (inactive); in experiment [3] it was 0.485 (inactive); in experiment [5] it was 0.214 (inactive); in experiment [6], -0.871 (inactive); in experiment [7], 0.852 (inactive). Also, the z-score is -0.14 (inactive) in experiment [8]; 0.489 in [9]; -1.34 in [12]; -2.27 (inactive) in experiment [13]; -0.353 (inactive) in experiment [14]; -0.12 (inactive) in experiment [15]. The composite z-score is -0.567 (inactive) in [4], 0.182 in [10], 0.353 (inactive) in [11] and 0.713 in the experiment with XIP peptide (Xip251-270).

Regarding `COc1ccc(NC(=O)O[C@H]2[C@H](OC(=O)Nc3ccc4c(c3)OCO4)[C@@H](OC(=O)Nc3ccc4c(c3)OCO4)[C@@H](OC)O[C@@H]2CO)cc1`, the z-score in [1] was -0.315; in experiment [2] it was 1.96 (inactive); in experiment [3] it was -0.844 (inactive); in experiment [5], 2.33 (inactive); in experiment [6] it was 1.56 (inactive); in experiment [7], 1.13 (inactive). In addition, the z-score was 0.0559 (inactive) in [8]; -0.85 in experiment [9]; -2.04 in experiment [12]; -6.9 (inactive) in experiment [13]; -0.0538 (inactive) in experiment [14]; 0.419 (inactive) in experiment [15]. For the same compound, the composite z-score in [4] is -0.445 (inactive); in experiment [10], -0.102; in [11] it was 1.61 (inactive); in the experiment on XIP peptide (Xip251-270), 0.877.

With `COCCOC(=O)N1C(=O)[C@@]2(c3ccccc31)[C@H](c1ccc(OCCO)cc1)N1[C@H](c3ccccc3)[C@H](c3ccccc3)OC(=O)[C@H]1[C@@H]2C(=O)Nc1nc2ccccc2s1`, the z-score in experiment [1] was 0.269; in [2], 1.29 (inactive); in experiment [3] it was -0.657 (inactive); in [5], 2 (inactive); in experiment [6], 1.11 (inactive); in experiment [7] it was -0.176 (inactive). In addition, the z-score in experiment [8] is -0.524 (inactive); in experiment [9] it was 0.0486; in experiment [12], -0.365; in experiment [13], 0.0267 (inactive); in experiment [14], -0.0021 (inactive); in experiment [15], -0.178 (inactive). In addition, the composite z-score in [4] is -0.383 (inactive); in experiment [10], 0.259; in experiment [11], 1.72 (inactive); in the experiment on XIP peptide (Xip251-270), 0.745.

Turning to `O=C1NC(=O)C2C1C=CC(C(O)c1c(F)cccc1Cl)N2Nc1ccccn1` (centres undefined), the z-score is -1.73 in experiment [1]; 1.19 (inactive) in experiment [2]; -1.65 (inactive) in [3]; 0.543 (inactive) in experiment [5]; -0.0601 (inactive) in experiment [6]; -0.883 (inactive) in [7]. Besides, the z-score in experiment [8] is -0.0739 (inactive); in experiment [9] it was -1.74; in [12], -0.362; in experiment [13], -2.19 (inactive); in experiment [14], 0.578 (inactive); in experiment [15] it was 0.135 (inactive). Moreover, the composite z-score in experiment [4] was 0.722 (inactive); in experiment [10], 0.118; in experiment [11] it was 0.49 (inactive); in the experiment on XIP peptide (Xip251-270), 0.833.

`CC1CC/C=C\[C@H]2OC34C=CCN(c5ccc6ccccc6c5)C(=O)[C@H]3N(C(CO)C(C)C)C(=O)[C@@H]4C2C(=O)O1` (some centres undefined): the z-score in experiment [1] is -0.452; in experiment [2] it was -0.0979 (inactive); in experiment [3], -0.241 (inactive); in experiment [5] it was -0.332 (inactive); in [6] it was -0.319 (inactive); in experiment [7] it was 0.0932 (inactive). Also, the z-score in [8] was 0.154 (inactive); in experiment [9], -0.315; in experiment [12], -0.571; in experiment [13], -6.57 (inactive); in experiment [14], 0.174 (inactive); in experiment [15] it was 0.604 (inactive). Also, the composite z-score in experiment [4] is -2.17 (inactive); in experiment [10] it was 0.558; in experiment [11] it was 0.17 (inactive); in the experiment on XIP peptide (Xip251-270), -0.0558.

Consider `CN1C(=O)[C@@]2(CCS(=O)(=O)c3ccccc3)N=C(c3ccc(OCCCO)cc3)O[C@H]2c2ccccc21`, for which the z-score in experiment [1] is 0.316; in experiment [2], 0.369 (inactive); in experiment [3], 0.718 (inactive); in experiment [5], -0.469 (inactive); in experiment [6], 0.64 (inactive); in experiment [7], 0.606 (inactive). Moreover, the z-score in [8] is 0.946 (inactive); in experiment [9] it was -1.09; in experiment [12], -2.07; in experiment [13], -6.19 (inactive); in [14], -0.262 (inactive); in experiment [15], 0.146 (inactive). Besides, the composite z-score in experiment [4] was 0.0865 (inactive); in [10] it was 0.205; in experiment [11], 0.489 (inactive); with XIP peptide (Xip251-270), 0.182.
